# In PubChem BioAssay (EPA / NIEHS):
# Some compounds were tested as several samples or in several runs, with calls that do not always agree. Calls of active or inactive are those of the source. How the source made its calls: active means hit-call score of the fitted dose curve at least 0.9, where 1 is the maximum; inactive means score below 0.9.
# Experiments:
# [1] = BSK_CASM3C_SRB: Viability Assessment in the BioMAP Diversity Plus: CASM3C Assay (AID 2283050); settings: primary human coronary artery smooth muscle cells;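 further: cells exposed to compound for 24 h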
# [2] = read-out: Thrombomodulin, THBD (gene 7056); test: BSK_CASM3C_Thrombomodulin: BioMAP Diversity Plus: CASM3C Assay for Thrombomodulin Biomarker Activity (AID 2283051); settings: primary human coronary artery smooth muscle cells; actives raise or lower the signal;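 further: thrombomodulin protein level measured by ELISA 24 h after dosing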
# [3] = read-out: Tissue Factor, F3 (gene 2152); test: BSK_CASM3C_TissueFactor: BioMAP Diversity Plus: CASM3C Assay for Tissue Factor Biomarker Activity (AID 2283052); settings: primary human coronary artery smooth muscle cells; actives raise or lower the signal;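 further: cell surface tissue factor protein level read by ELISA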
# [4] = read-out: Interferon-gamma inducible Protein 10 (IP10), CXCL10 (gene 3627); test: BSK_hDFCGF_IP10: BioMAP Diversity Plus: hDFCGF Assay for Interferon-gamma inducible Protein 10 (IP10) Biomarker Activity (AID 2283053); settings: primary human foreskin fibroblasts; actives raise or lower the signal
# Procedure, shortened: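 ELISA quantification of IP-10 after a 24 h chemical exposure of human dermal foreskin fibroblast primary cultures. Both increases and decreases versus DMSO fitted.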
# [5] = read-out: Urokinase-type plasminogen activator receptor (uPAR), PLAUR (gene 5329); test: BSK_CASM3C_uPAR: BioMAP Diversity Plus: CASM3C Assay for Urokinase-type plasminogen activator receptor (uPAR) Biomarker Activity (AID 2283054); settings: primary human coronary artery smooth muscle cells; actives raise or lower the signal;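 further: cell-surface uPAR protein level quantified by ELISA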
# [6] = read-out: Vascular cell adhesion molecule 1 (VCAM1), VCAM1 (gene 7412); test: BSK_CASM3C_VCAM1: BioMAP Diversity Plus: CASM3C Assay for Vascular cell adhesion molecule 1 (VCAM1) Biomarker Activity (AID 2283055); settings: primary human coronary artery smooth muscle cells; actives raise or lower the signal;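 further: VCAM-1 protein level quantified by ELISA on the cells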
# [7] = read-out: Collagen III, COL3A1 (gene 1281); test: BSK_hDFCGF_CollagenIII: BioMAP Diversity Plus: hDFCGF Assay for Collagen III Biomarker Activity (AID 2283056); settings: primary human foreskin fibroblasts; actives raise or lower the signal
# Procedure, shortened: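 Cells: human foreskin fibroblasts, primary. Dosing followed by 24 h incubation, then ELISA for collagen III. Both increases and decreases scored relative to DMSO.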
# [8] = read-out: Epidermal growth factor receptor (EGFR), EGFR (gene 1956); test: BSK_hDFCGF_EGFR: BioMAP Diversity Plus: hDFCGF Assay for Epidermal growth factor receptor (EGFR) Biomarker Activity (AID 2283057); settings: primary human foreskin fibroblasts; actives raise or lower the signal
# Procedure, shortened: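 EGFR levels by ELISA in human dermal fibroblast cultures, 24 h post-treatment, fitted bidirectionally versus DMSO. Parallel wells stained with sulforhodamine B to detect overt cytotoxicity.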
# [9] = read-out: Interleukin-8 (IL8), CXCL8 (gene 3576); test: BSK_hDFCGF_IL8: BioMAP Diversity Plus: hDFCGF Assay for Interleukin-8 (IL8) Biomarker Activity (AID 2283058); settings: primary human foreskin fibroblasts; actives raise or lower the signal
# Procedure, shortened: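 IL-8 levels from compound-treated primary human fibroblasts were read by ELISA at 24 h, with DMSO serving as baseline for bidirectional fitting.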
# [10] = BSK_hDFCGF_Proliferation: Cell Proliferation Assessment in the BioMAP Diversity Plus: hDFCGF Assay (AID 2283059); settings: primary human foreskin fibroblasts;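 further: curves fitted for both rise and fall of signal versus DMSO baseline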
# Procedure, shortened: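 This proliferation readout used SRB total-protein staining of human foreskin fibroblasts […], normalized to DMSO with bidirectional curve fitting.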
# [11] = read-out: Macrophage colony-stimulating factor (MCSF), CSF1 (gene 1435); test: BSK_hDFCGF_MCSF: BioMAP Diversity Plus: hDFCGF Assay for Macrophage colony-stimulating factor (MCSF) Biomarker Activity (AID 2283060); settings: primary human foreskin fibroblasts; actives raise or lower the signal
# Procedure, shortened: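 M-CSF levels, determined by ELISA, are taken at 24 h after dosing human skin fibroblasts. Responses in either direction are fitted with DMSO serving as the baseline.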
# [12] = BSK_hDFCGF_SRB: Viability Assessment in the BioMAP Diversity Plus: hDFCGF Assay (AID 2283061); settings: primary human foreskin fibroblasts;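 further: cells exposed to compound for 24 h before the read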
# Procedure, shortened: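 Cells were dosed with test chemical, cultured 24 h, fixed with 10% TCA, then stained with 0.1% SRB and read at 560 nm. The fibroblasts were human foreskin primary cells, and DMSO served as baseline.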
# [13] = read-out: TIMP metallopeptidase inhibitor 1 (TIMP1), TIMP1 (gene 7076); test: BSK_hDFCGF_TIMP1: BioMAP Diversity Plus: hDFCGF Assay for TIMP metallopeptidase inhibitor 1 (TIMP1) Biomarker Activity (AID 2283062); settings: primary human foreskin fibroblasts; actives raise or lower the signal
# Procedure, shortened: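 Fibroblasts from human foreskin are treated with test chemical and harvested at 24 h. TIMP-1 is quantified by ELISA, and gain or loss of signal is scored against DMSO.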
# [14] = read-out: Monokine induced gamma interferon (MIG), CXCL9 (gene 4283); test: BSK_hDFCGF_MIG: BioMAP Diversity Plus: hDFCGF Assay for Monokine induced gamma interferon (MIG) Biomarker Activity (AID 2283063); settings: primary human foreskin fibroblasts; actives raise or lower the signal
# Procedure, shortened: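 MIG signal, determined by ELISA, reflects 24 h chemical exposure of human skin primary fibroblasts. DMSO serves as negative control and baseline.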
# [15] = read-out: Matrix Metallopeptidase 1 (MMP1), MMP1 (gene 4312); test: BSK_hDFCGF_MMP1: BioMAP Diversity Plus: hDFCGF Assay for Matrix Metallopeptidase 1 (MMP1) Biomarker Activity (AID 2283064); settings: primary human foreskin fibroblasts; actives raise or lower the signal
# Procedure, shortened: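 Human foreskin fibroblasts exposed to chemical for 24 h; MMP1 detected by ELISA, with DMSO as baseline for bidirectional fitting.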
# [16] = read-out: Vascular cell adhesion molecule 1 (VCAM1), VCAM1 (gene 7412); test: BSK_hDFCGF_VCAM1: BioMAP Diversity Plus: hDFCGF Assay for Vascular cell adhesion molecule 1 (VCAM1) Biomarker Activity (AID 2283065); settings: primary human foreskin fibroblasts; actives raise or lower the signal
# Procedure, shortened: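 Cells are dosed, cultured for 24 h, then VCAM-1 is quantified by ELISA; signal increases and decreases are both fitted relative to DMSO.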
# [17] = read-out: Plasminogen activator inhibitor-1 (PAI1), SERPINE1 (gene 5054); test: BSK_hDFCGF_PAI1: BioMAP Diversity Plus: hDFCGF Assay for Plasminogen activator inhibitor-1 (PAI1) Biomarker Activity (AID 2283066); settings: primary human foreskin fibroblasts; actives raise or lower the signal
# Procedure, shortened: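 PAI-1 levels in human dermal foreskin fibroblasts were quantified by ELISA 24 h after dosing, with gain or loss analysed against DMSO. Overt cytotoxicity was checked by sulforhodamine B total-protein staining in parallel cultures.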
# [18] = read-out: Intercellular Adhesion Molecule 1 (ICAM1), ICAM1 (gene 3383); test: BSK_KF3CT_ICAM1: BioMAP Diversity Plus: KF3CT Assay for Intercellular Adhesion Molecule 1 (ICAM1) Biomarker Activity (AID 2283067); settings: primary human keratinocytes with fibroblasts; actives raise or lower the signal
# Procedure, shortened: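 Dose the keratinocyte/fibroblast co-culture, wait 24 h, measure ICAM-1 by ELISA, then fit increases or decreases against DMSO. Cytotoxicity is checked in parallel cultures by SRB total-protein staining.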
# [19] = read-out: Interferon-gamma inducible Protein 10 (IP10), CXCL10 (gene 3627); test: BSK_KF3CT_IP10: BioMAP Diversity Plus: KF3CT Assay for Interferon-gamma inducible Protein 10 (IP10) Biomarker Activity (AID 2283068); settings: primary human keratinocytes with fibroblasts; actives raise or lower the signal
# Procedure, shortened: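 Signal is secreted/surface IP-10 by ELISA in a human primary skin co-culture of keratinocytes and foreskin fibroblasts, taken 24 h post-dosing; DMSO served as negative control.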
# [20] = BSK_KF3CT_SRB: Viability Assessment in the BioMAP Diversity Plus: KF3CT Assay (AID 2283069); settings: primary human keratinocytes with fibroblasts;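 further: fitted for both signal gain and loss against DMSO baseline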
# Procedure, shortened: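 Overt cytotoxicity is assessed as total protein by sulforhodamine B staining in parallel human skin co-cultures at 24 h after dosing. DMSO serves as negative control and baseline.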
structure (smiles),measurement,setting,value
OCC(F)(F)OC(F)(F)C(F)(F)OC(F)(F)CO,outcome,[1],inactive
same,outcome,[2],inactive
same,outcome,[3],inactive
same,outcome,[4],inactive
same,outcome,[5],inactive
same,outcome,[6],inactive
same,outcome,[7],inactive
same,outcome,[8],inactive
same,outcome,[9],inactive
same,outcome,[10],inactive
same,outcome,[11],inactive
same,outcome,[12],inactive
same,outcome,[13],inactive
same,outcome,[14],inactive
same,outcome,[15],inactive
same,outcome,[16],inactive
same,outcome,[17],inactive
same,outcome,[18],inactive
same,outcome,[19],inactive
CC(O)C(F)(F)C(F)(F)F (stereo not drawn),outcome,[1],inactive
same,AC50,[2],3.08 µM (active)
same,outcome,[2],inactive
same,outcome,[3],inactive
same,outcome,[4],inactive
same,outcome,[5],inactive
same,outcome,[6],inactive
same,outcome,[7],inactive
same,outcome,[8],inactive
same,outcome,[9],inactive
same,outcome,[10],inactive
same,outcome,[11],inactive
same,outcome,[12],inactive
same,outcome,[13],inactive
same,outcome,[14],inactive
same,outcome,[15],inactive
same,outcome,[17],inactive
same,outcome,[18],inactive
same,outcome,[19],inactive
same,outcome,[20],inactive
O=P1(N(CCCl)CCCl)NCCCO1 (stereo not drawn),outcome,[1],inactive
same,outcome,[2],inactive
same,outcome,[3],inactive
same,outcome,[4],inactive
same,outcome,[5],inactive
same,outcome,[6],inactive
same,outcome,[7],inactive
same,outcome,[8],inactive
same,outcome,[9],inactive
same,outcome,[10],inactive
same,outcome,[11],inactive
same,outcome,[12],inactive
same,outcome,[13],inactive
same,outcome,[14],inactive
same,outcome,[15],inactive
same,outcome,[16],inactive
same,outcome,[17],inactive
same,outcome,[18],inactive
same,outcome,[19],inactive
CC(Cl)CN(C)C (stereo not drawn),outcome,[1],inactive
same,outcome,[2],inactive
same,outcome,[3],inactive
same,outcome,[4],inactive
same,AC50,[5],0.177 µM (active)
same,outcome,[6],inactive
same,outcome,[7],inactive
same,outcome,[8],inactive
same,outcome,[9],inactive
same,outcome,[10],inactive
same,outcome,[11],inactive
same,outcome,[12],inactive
same,outcome,[13],inactive
same,outcome,[14],inactive
same,outcome,[15],inactive
same,outcome,[16],inactive
same,outcome,[17],inactive
same,outcome,[18],inactive
same,outcome,[19],inactive
O=C(O)C(F)(OC(F)(F)C(F)(F)C(F)(F)F)C(F)(F)F (stereo not drawn),outcome,[1],inactive
same,AC50,[2],2.48 µM (active)
same,outcome,[2],inactive
same,outcome,[3],inactive
same,outcome,[4],inactive
same,outcome,[5],inactive
same,outcome,[6],inactive
same,outcome,[7],inactive
same,outcome,[8],inactive
same,outcome,[9],inactive
same,outcome,[10],inactive
same,outcome,[11],inactive
same,outcome,[12],inactive
same,outcome,[13],inactive
same,outcome,[14],inactive
same,outcome,[15],inactive
same,outcome,[17],inactive
same,outcome,[18],inactive
same,outcome,[19],inactive
O=C(O)C(F)(F)C(F)(F)C(=O)O,outcome,[1],inactive
same,outcome,[2],inactive
same,outcome,[3],inactive
same,AC50,[4],17.2 µM (active)
same,outcome,[4],inactive
same,outcome,[5],inactive
same,outcome,[6],inactive
same,outcome,[7],inactive
same,outcome,[8],inactive
same,outcome,[9],inactive
same,AC50,[10],0.22 µM (active)
same,outcome,[10],inactive
same,outcome,[11],inactive
same,outcome,[12],inactive
same,outcome,[13],inactive
same,AC50,[14],14.1 µM (active)
same,outcome,[14],inactive
same,outcome,[15],inactive
same,outcome,[16],inactive
same,outcome,[17],inactive
same,outcome,[18],inactive
same,outcome,[19],inactive
